The campaign covered roughly 1,300 compounds. About 240 (18%) were called active. About 8% were inconclusive and are not listed. Only a sample is shown. Entries with a potency or affinity are not part of this list. Values without a mark were called inactive. The rule behind the calls is not given here.
Assay: HepG2 cell cytotoxicity, dose response, cytotoxicity control, cherry-picked samples (AID 1159577);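 note: 0% = neutral control wells and -100% = positive control wells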
Conditions: HepG2 cytotoxicity counterscreen, plate reader; series mostly up to 19.5 µM; activity change, negative = cytotoxicity: at the top concentration

Compound | activity change, negative = cytotoxicity
O=C(Cc1cccnc1)N1CC[C@H]2[C@H](CO)Nc3ccc(C#Cc4cccc(F)c4)cc3[C@H]21 | 15.6%
COCC(=O)N1[C@H](CO)[C@@H](c2ccccc2)C12CN(Cc1cc(F)ccc1F)C2 | -4.29%
COc1ccccc1-c1ccccc1[C@@H]1[C@@H](C#N)N(C(=O)C2CC2)[C@@H]1CO | -16.3%
COc1ccc2c3c(n(C)c2c1)[C@@H](CO)N(CC1CCCCC1)CC31CCN(C(=O)CN(C)C)CC1 | -15.1%
COc1ccc(C#Cc2ccc3c(c2)[C@H]2[C@H](CCN2C(=O)C2CCCC2)[C@@H](CO)N3)cc1 | 21.2%
CCCNC(=O)N1[C@@H](C#N)[C@H](c2ccccc2-c2ccccc2F)[C@@H]1CO | -1.97%
COc1ccc(NC(=O)N(C)C[C@@H]2Oc3cc(-c4ccc(C)cc4)ccc3S(=O)(=O)N([C@@H](C)CO)C[C@H]2C)cc1 | -3.09%
COc1ccc2c3c(n(C)c2c1)[C@@H](CO)N(C(=O)Nc1ccc(F)cc1)CC31CN(C(=O)c2ccc3c(c2)OCO3)C1 | -22.8%
COc1ccc2c3c([nH]c2c1)[C@@H](CO)N(Cc1cc(F)ccc1F)CC31CN(C(=O)CN(C)C)C1 | -4.77%
CC(C)(C)[S@@](=O)N1Cc2cc(C(=O)NCCc3ccncc3)nc(-c3cccc(-c4ccccc4)c3)c2[C@H]1CCO | 12.2%
COc1ccc2c3c(n(C)c2c1)[C@@H](CO)N(C(=O)C1CCCC1)CC31CN(C(=O)Nc2cccc(F)c2)C1 | 9.52%
CCS(=O)(=O)N1[C@H](CO)[C@H](c2ccc(C#Cc3ccccc3F)cc2)[C@@H]1C#N | -1.99%
COc1cccc(C#Cc2ccc([C@@H]3[C@@H](C#N)N(C(=O)c4ccccn4)[C@H]3CO)cc2)c1 | -15.3%
N#C[C@H]1[C@@H](c2ccc(C#CC3CC3)cc2)[C@H](CO)N1S(=O)(=O)c1ccccc1 | -16.2%
N#C[C@H]1[C@@H](c2ccc(C#CC3CCCC3)cc2)[C@@H](CO)N1S(=O)(=O)Cc1ccccc1 | -18%
N#C[C@H]1[C@H](c2ccc(C#CC3CCCCC3)cc2)[C@@H](CO)N1S(=O)(=O)c1ccccc1 | -13.8% [at 21 µM]
CCCC#Cc1ccc([C@H]2[C@@H](CO)N(C(=O)C3CCCCC3)[C@H]2C#N)cc1 | -23.3%
COc1ccc(C#Cc2ccc3c(c2)[C@H]2[C@H](CCN2Cc2nccs2)[C@@H](CO)N3)cc1 | -4.98% [at 21 µM]
CCCN1C[C@@H](C)[C@H](OC)CN(C)C(=O)c2ccc(NC(=O)c3ccc4c(c3)OCO4)cc2OC[C@H]1C | -8.36% [at 21 µM]
CC(C)(O)C#Cc1cccc(-c2nc(C(=O)N[C@@H]3CCN(Cc4ccccc4)C3)cc3c2[C@H](CCO)N(S(=O)C(C)(C)C)C3)c1 (some centres undefined) | -3.36%
CCCC#Cc1cnc2c(c1)C(=O)N([C@@H](C)CO)C[C@H](C)[C@H](CN(C)C(=O)Nc1cccc(F)c1)O2 | 14.9%
C[C@H](CO)N1C[C@H](C)[C@H](CN(C)S(=O)(=O)c2ccccc2)Oc2cc(C#Cc3ccncc3)ccc2S1(=O)=O | 5.44%
C[C@@H]1CN([C@@H](C)CO)C(=O)c2cccc(NC(=O)c3cnccn3)c2O[C@@H]1CN(C)Cc1ccc(C(F)(F)F)cc1 | -10.4%

Compound | activity change, negative = cytotoxicity
CC(C)(C)S(=O)N1Cc2cc(C(=O)NCc3ccc4c(c3)OCO4)nc(-c3cccc(C#CCC4CCCC4)c3)c2[C@@H]1CCO (some centres undefined) | 18.7%
COc1ccc(-c2ccc([C@@H]3[C@@H](CO)N4C(=O)CN(C(=O)C5CCCC5)C[C@@H]34)cc2)cc1 | 16.6% [at 18 µM]
C[C@@H]1CN([C@@H](C)CO)C(=O)c2cccc(NC(=O)Nc3ccc4c(c3)OCO4)c2O[C@@H]1CN(C)C(=O)Nc1ccc2c(c1)OCO2 | -6.12%
O=C(c1cccnc1)N1CC2(C1)[C@@H](c1ccccc1)[C@@H](CO)N2C(=O)CC1CC1 | 17.3% [at 21 µM]
COc1ccc(S(=O)(=O)N2CCC3(CC2)CN(Cc2ccncc2)[C@H](CO)c2[nH]c4cc(OC)ccc4c23)cc1 | -18.8%
COc1cccc(-c2ccc3c(c2)[C@H]2[C@H](CCN2C(=O)C2CCCCC2)[C@@H](CO)N3)c1 | -20.9%
C[C@@H]1CN([C@@H](C)CO)C(=O)c2cccc(NC(=O)c3nc4ccccc4s3)c2O[C@H]1CN(C)C(=O)NC1CCCCC1 | -10%
OC[C@H]1[C@@H](c2ccc(-c3cccnc3)cc2)[C@@H]2CN(CC3CC3)CCCCN12 | 14.9%
N#C[C@@H]1[C@H](c2ccc(-c3cccc(F)c3)cc2)[C@@H](CO)N1C(=O)NC1CCCC1 | -2.38%
N#C[C@@H]1[C@H](c2ccc(-c3cccc(F)c3)cc2)[C@H](CO)N1C(=O)NC1CCCC1 | -17%
OC[C@H]1[C@@H](c2ccc(-c3cccnc3)cc2)[C@H]2CN(CC3CC3)CCCCN21 | 26.9%
OC[C@@H]1Nc2ccc(C3=CCCCC3)cc2[C@@H]2[C@H]1CCN2Cc1nccs1 | -8.83%
C[C@@H]1CN([C@@H](C)CO)C(=O)c2c(c3ccccc3n2C)-c2ccccc2CO[C@@H]1CN(C)Cc1ccc(Oc2ccccc2)cc1 | -14%
C[C@H]1CN([C@@H](C)CO)C(=O)c2c(c3ccccc3n2C)-c2ccccc2CO[C@@H]1CN(C)Cc1ccc(Oc2ccccc2)cc1 | -45.3%
C[C@@H]1CN([C@@H](C)CO)C(=O)c2c(c3ccccc3n2C)-c2ccccc2CO[C@H]1CN(C)Cc1ccc(Cl)c(Cl)c1 | 3.18% [at 21 µM]
C[C@@H]1CN([C@@H](C)CO)C(=O)c2c(c3ccccc3n2C)-c2ccccc2CO[C@@H]1CN(C)C(=O)c1cc(Cl)cc(Cl)c1 | -16.3%
C[C@@H]1CN([C@H](C)CO)S(=O)(=O)c2ccc(-c3cccc(C(=O)N(C)C)c3)cc2O[C@H]1CN(C)Cc1ccc2c(c1)OCO2 | 0.311%
COCC#Cc1ccc(CC[C@H]2O[C@H]3CC[C@H](CO)O[C@H]3C[C@@H]2n2cc(C3CC3)nn2)cc1 | 1.23%
COc1cccc(NC(=O)N2CC(=O)N3[C@H](CO)[C@@H](c4ccc(C#CCC5CCCC5)cc4)[C@H]3C2)c1 | -4.34%
COc1ccc2c3c(n(C)c2c1)[C@H](CO)N(C(=O)Nc1ccc(F)cc1)CC31CCN(Cc2cccnc2)CC1 | -0.659%
COc1cccc(C#Cc2ccc([C@H]3[C@@H](CO)N4C(=O)CN(C(=O)Cc5ccccc5)C[C@H]34)cc2)c1 | 3.61%
Cc1ccc(-c2ccc([C@H]3[C@@H](CO)N4C(=O)CN(C(=O)Nc5cccc(F)c5)C[C@H]34)cc2)cc1 | 2.67%
C[C@H]1CN([C@@H](C)CO)C(=O)c2c(c3ccccc3n2C)-c2ccccc2CO[C@H]1CN(C)C(=O)c1cc(Cl)cc(Cl)c1 | 4.79% [at 21 µM]

Compound | activity change, negative = cytotoxicity
CCS(=O)(=O)N1CCC2(CC1)CN(Cc1cc(F)ccc1F)[C@H](CO)c1c2c2ccc(OC)cc2n1C | 8.03%
CCCNC(=O)Nc1ccc2c(c1)OC[C@@H](C)N(CC1CCCC1)C[C@@H](C)[C@H](OC)CN(C)C2=O | -23.9%
COc1ccc2c3c([nH]c2c1)[C@H](CO)N(Cc1ccccc1OC)CC31CCN(S(=O)(=O)c2ccccc2)CC1 | -3.09%
COc1ccc2c3c([nH]c2c1)[C@H](CO)N(C(=O)C1CCOCC1)CC31CCN(Cc2nccs2)CC1 | -9.73%
O=C(C[C@H]1C[C@@H]2c3cc(NS(=O)(=O)c4ccc(F)cc4)ccc3O[C@@H]2[C@@H](CO)O1)N1CCc2ccccc2C1 | -5.93%
O=C(c1ccccc1F)N1CC(=O)N2[C@H](C1)[C@@H](c1ccc(-c3cccnc3)cc1)[C@@H]2CO | -10.1%
N#C[C@@H]1[C@@H](c2ccccc2C2=CCCC2)[C@H](CO)N1C(=O)C1CC1 | -21.1% [at 18 µM]
O=C(Nc1ccccc1)N1CCCCN2[C@@H](CO)[C@H](c3ccc(C#Cc4cccnc4)cc3)[C@@H]2C1 | 16.9%
O=C(Nc1ccccc1)N1CCCCN2[C@H](CO)[C@H](c3ccc(C#Cc4ccccc4)cc3)[C@@H]2C1 | 15%
COc1ccc(NC(=O)N2CCCCN3[C@H](CO)[C@H](c4ccc(C#CCC(C)C)cc4)[C@@H]3C2)cc1 | 11.6%
O=C(Nc1cccc(F)c1)N1CCCCN2[C@@H](CO)[C@H](c3ccc(C#Cc4cccnc4)cc3)[C@@H]2C1 | -13.2%
COc1ccc(NC(=O)N2CCCCN3[C@@H](CO)[C@H](c4ccc(C#Cc5ccccn5)cc4)[C@@H]3C2)cc1 | 15.3%
O=C(Nc1cccc(F)c1)N1CCCCN2[C@H](CO)[C@H](c3ccc(C#Cc4ccccc4)cc3)[C@@H]2C1 | 0.219%
COc1ccc(C#Cc2ccc3c(c2)[C@H]2[C@H](CCN2C(=O)c2ccccn2)[C@@H](CO)N3)cc1 | -7.07%
COc1ccc(NC(=O)N2CCC3(CC2)CN(C(=O)C2CCC2)[C@H](CO)c2c3c3ccc(OC)cc3n2C)cc1 | -1.36%
C[C@@H]1CN([C@H](C)CO)C(=O)c2c(c3ccccc3n2C)-c2ccccc2CO[C@H]1CN(C)S(=O)(=O)c1ccc(C(F)(F)F)cc1 | 18%
C[C@@H]1CN([C@@H](C)CO)C(=O)c2c(c3ccccc3n2C)-c2ccccc2CO[C@H]1CN(C)C(=O)Cc1ccccc1 | -7.33%
CCC(=O)N1CC2(C1)[C@@H](c1ccc(-c3cccc(OC)c3)cc1)[C@@H](CO)N2C(C)=O | -16.1%
CO[C@H]1CN(C)C(=O)c2cc(NC(=O)C3CC3)ccc2OC[C@H](C)N(Cc2cc(F)ccc2F)C[C@@H]1C | 32%
COc1ccc(S(=O)(=O)Nc2ccc3c(c2)CC(=O)N([C@@H](C)CO)C[C@H](C)[C@H](CN(C)S(=O)(=O)c2ccc(C)cc2)O3)cc1 | 7.4%
Cc1ccc(S(=O)(=O)N(C)C[C@H]2OCc3ccccc3-c3c(n(C)c4ccccc34)C(=O)N([C@@H](C)CO)C[C@H]2C)cc1 | -5.12% [at 21 µM]
COc1ccc(C#Cc2ccc([C@H]3[C@H]4CN(C(=O)Nc5ccccc5)CCCCN4[C@H]3CO)cc2)cc1 | 0.362%
COc1ccc(NC(=O)N2CCCCN3[C@H](CO)[C@H](c4ccc(C#Cc5ccccc5)cc4)[C@@H]3C2)cc1 | -6.2%
